Calls of active or inactive are those of the source.
Tests used:
[1] = optical density shifts of acrAB sulA E. coli – strain DRC41, OD650, 48 h, E. coli filamentation inducer project, primary screen (AID 1152); settings: higher = more signal, called active from +8 up or from −8 down;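 note: E. coli MC1000 strain DRC41 lacking acrAB efflux pump and sulA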
[2] = probe aLefty1 binding on compound microarray – biochemical, small-molecule microarray, 635/667 nm fluorescence, primary screen (AID 1153); settings: higher = more signal;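 note: score merges spot fluorescence with signal-to-noise ratio from the scanned slide images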
[3] = plasmodial surface anion channel blockers, osmotic lysis – cell-based, P. falciparum Indochina, OD700, 1 h, primary screen (AID 1154); settings: P. falciparum Indochina infected RBC osmotic lysis, higher = more signal, called active from +8 up or from −8 down
[4] = plasmodial surface anion channel blockers, osmotic lysis – cell-based, P. falciparum Indochina, OD700, 2 h, primary screen (AID 1155);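 note: lysis reports solute entry through the parasite surface anion channel PSAC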; settings: P. falciparum Indochina infected erythrocytes, higher = more signal, called active from +8 up or from −8 down
[5] = changes in parasitized red cell lysis, either direction – P. falciparum Indochina, OD700, 3 h, PSAC antagonist project, primary screen (AID 1156); settings: P. falciparum-infected erythrocytes, osmotic lysis, higher = more signal, called active from +8 up or from −8 down
[6] = plasmodial surface anion channel blockers, osmotic lysis – cell-based, P. falciparum Indochina, OD700, 18 h, primary screen (AID 1157); settings: P. falciparum Indochina infected erythrocytes, osmotic lysis OD700, 18 h; higher = more signal, called active from +8 up or from −8 down
[7] = S6 kinase pathway phospho-S6 level changes – cell-based, A549, cytoblot, luminescence, serum-stimulated, primary screen (AID 1158); settings: 5 h, higher = more signal;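 note: serum-stimulated A549 lung adenocarcinoma cells; signal is phosphorylated S6 detected by cytoblot immunostaining with HRP secondary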
[8] = biological target: NADPH oxidase 2 (Homo sapiens) (UniProt P04839); test: compounds shifting NOX2 Amplex Red fluorescence – cell-based, HEK293-NOX2, PMA-stimulated, NOX inhibitor project, primary screen (AID 1159); settings: 45 min, higher = more signal, called active from +8 up or from −8 down; note: test concentration not given here
[9] = biological target: NADPH oxidase 4 (Homo sapiens) (UniProt Q9NPH5); test: compounds shifting NOX4 Amplex Red fluorescence – cell-based, HEK293-NOX4, tetracycline-induced, NOX inhibitor project, primary screen (AID 1160); settings: HEK293-NOX4, Amplex Red H2O2 fluorescence, 45 min; higher = more signal, called active from +8 up or from −8 down
[10] = biological target: NADPH oxidase 5 (Homo sapiens) (UniProt Q96PH1); test: compounds shifting NOX5 Amplex Red fluorescence – cell-based, HEK293-NOX5, NOX inhibitor project, primary screen (AID 1161); settings: HEK293-NOX5, ionomycin, 45 min, higher = more signal
[11] = compound effects on lung adenocarcinoma cell viability – A549, calcein-AM fluorescence, 48 h, basal, profiling panel (AID 1162); settings: higher = more signal; note: test concentration not given here
[12] = compound effects on differentiated 3T3-L1 adipocyte viability – cell-based, 3T3-L1 adipocytes, calcein-AM fluorescence, 48 h, basal, profiling panel (AID 1163); settings: 3T3-L1 adipocytes viability, higher = more signal; note: test concentration not given here
[13] = compound effects on hepatocellular carcinoma cell viability – HepG2, calcein-AM fluorescence, 48 h, basal, profiling panel (AID 1164); settings: higher = more signal; note: test concentration not given here
[14] = compound effects on multiple myeloma cell viability – MM1S, calcein-AM fluorescence, 48 h, basal, profiling panel (AID 1165); settings: higher = more signal;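 note: viability of MM1S multiple myeloma cells under basal unstimulated conditions; test concentration not given here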
[15] = calcein-AM signal in unstimulated myeloma cells – cell-based, calcein-AM fluorescence, 48 h, PK04 Diversity Set, profiling panel (AID 1166); settings: RPMI8226 myeloma viability, higher = more signal;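 note: cells grown under basal conditions without added stimulus; test concentration not given here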
[16] = JC-1 mitochondrial signal, unstimulated HepG2 cells – cell-based, JC-1 fluorescence, 24 h, 100 nL compound, profiling panel (AID 1167); settings: HepG2 mitochondrial potential, higher = more signal; note: test concentration not given here
[17] = JC-1 mitochondrial signal, unstimulated adipocytes – cell-based, JC-1 fluorescence, 3T3-L1 adipocytes, 24 h, 100 nL compound, profiling panel (AID 1168); settings: JC-1 mitochondrial fluorescence, higher = more signal, called active from +8 up or from −8 down; note: test concentration not given here
[18] = JC-1 mitochondrial signal, unstimulated myeloma cells – cell-based, JC-1 fluorescence, RPMI8226, 24 h, 100 nL compound, profiling panel (AID 1169); settings: JC-1 mitochondrial potential fluorescence, higher = more signal; note: test concentration not given here
[19] = JC-1 mitochondrial signal, unstimulated MM1S myeloma – cell-based, JC-1 fluorescence, 24 h, 100 nL compound, profiling panel (AID 1170); settings: MM1S mitochondrial potential, higher = more signal; note: test concentration not given here
[20] = resazurin metabolic signal in A549 cells – cell-based, resazurin fluorescence, 24 h, PK04 Diversity Set, profiling panel (AID 1171); settings: A549 viability, higher = more signal, called active from +8 up or from −8 down; note: test concentration not given here

Sequence of NADPH oxidase 4 (Homo sapiens) (Q9NPH5 whole entry, looked up): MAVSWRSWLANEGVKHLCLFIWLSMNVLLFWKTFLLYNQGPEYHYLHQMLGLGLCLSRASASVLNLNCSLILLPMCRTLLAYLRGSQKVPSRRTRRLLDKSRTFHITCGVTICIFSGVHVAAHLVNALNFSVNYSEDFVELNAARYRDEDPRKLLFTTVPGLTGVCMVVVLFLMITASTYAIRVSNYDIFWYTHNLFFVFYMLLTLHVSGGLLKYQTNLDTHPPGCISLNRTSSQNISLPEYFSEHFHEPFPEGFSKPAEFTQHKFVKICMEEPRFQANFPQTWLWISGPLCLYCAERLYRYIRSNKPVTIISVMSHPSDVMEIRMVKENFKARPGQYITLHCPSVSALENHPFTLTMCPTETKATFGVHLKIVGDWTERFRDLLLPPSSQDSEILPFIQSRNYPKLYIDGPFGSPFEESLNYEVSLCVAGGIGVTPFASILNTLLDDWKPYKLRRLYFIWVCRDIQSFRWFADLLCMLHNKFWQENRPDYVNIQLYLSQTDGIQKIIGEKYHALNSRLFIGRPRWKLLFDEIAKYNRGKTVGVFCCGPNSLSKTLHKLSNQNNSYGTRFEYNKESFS
Sequence of NADPH oxidase 5 (Homo sapiens) (Q96PH1 whole entry, looked up): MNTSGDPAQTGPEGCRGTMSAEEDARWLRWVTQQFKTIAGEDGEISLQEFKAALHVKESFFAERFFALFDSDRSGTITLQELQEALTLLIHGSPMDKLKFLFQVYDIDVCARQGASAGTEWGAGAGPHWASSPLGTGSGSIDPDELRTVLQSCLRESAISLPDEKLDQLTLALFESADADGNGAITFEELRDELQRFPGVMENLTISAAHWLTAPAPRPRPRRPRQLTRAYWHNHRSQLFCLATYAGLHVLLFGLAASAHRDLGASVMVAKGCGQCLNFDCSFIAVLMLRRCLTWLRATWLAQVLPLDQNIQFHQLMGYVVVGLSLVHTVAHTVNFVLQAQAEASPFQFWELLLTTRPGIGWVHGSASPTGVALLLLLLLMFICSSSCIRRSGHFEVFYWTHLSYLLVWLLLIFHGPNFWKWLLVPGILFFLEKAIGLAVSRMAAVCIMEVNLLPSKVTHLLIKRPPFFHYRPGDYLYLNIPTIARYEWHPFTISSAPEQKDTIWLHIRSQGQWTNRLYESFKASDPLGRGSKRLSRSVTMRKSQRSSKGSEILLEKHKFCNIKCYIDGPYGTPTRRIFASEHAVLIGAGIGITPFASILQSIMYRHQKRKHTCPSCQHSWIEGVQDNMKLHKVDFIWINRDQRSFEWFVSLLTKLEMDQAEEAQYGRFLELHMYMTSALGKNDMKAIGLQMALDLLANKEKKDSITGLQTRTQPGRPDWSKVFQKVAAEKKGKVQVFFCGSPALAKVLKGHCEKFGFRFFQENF
Sequence of NADPH oxidase 2 (Homo sapiens) (P04839 whole entry, looked up): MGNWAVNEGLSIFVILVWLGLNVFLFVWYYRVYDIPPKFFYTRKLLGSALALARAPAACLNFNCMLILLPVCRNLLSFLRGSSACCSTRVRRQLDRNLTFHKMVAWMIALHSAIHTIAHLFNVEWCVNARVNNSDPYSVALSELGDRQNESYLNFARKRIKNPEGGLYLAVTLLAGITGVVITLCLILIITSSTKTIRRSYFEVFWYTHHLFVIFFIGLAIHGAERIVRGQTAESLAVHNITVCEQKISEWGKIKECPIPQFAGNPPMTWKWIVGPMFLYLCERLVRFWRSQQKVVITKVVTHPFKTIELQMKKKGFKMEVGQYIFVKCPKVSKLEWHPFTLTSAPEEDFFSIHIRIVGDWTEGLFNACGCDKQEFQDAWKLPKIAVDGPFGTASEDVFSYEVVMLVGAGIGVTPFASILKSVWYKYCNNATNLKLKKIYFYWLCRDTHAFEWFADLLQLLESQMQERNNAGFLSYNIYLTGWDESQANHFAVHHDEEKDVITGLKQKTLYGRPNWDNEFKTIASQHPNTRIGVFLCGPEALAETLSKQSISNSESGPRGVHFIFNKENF

| Compound | z-score [1] | composite z-score [2] | z-score [3] | z-score [4] | z-score [5] | z-score [6] | z-score [7] | z-score [8] | z-score [9] | z-score [10] | z-score [11] | z-score [12] | z-score [13] | z-score [14] | z-score [15] | z-score [16] | z-score [17] | z-score [18] | z-score [19] | z-score [20] |
| --- | --- | --- | --- | --- | --- | --- | --- | --- | --- | --- | --- | --- | --- | --- | --- | --- | --- | --- | --- | --- |
| CN(C)CCCCCCNC(=O)[C@@H]1C[C@@H]2C(=O)NCC(=O)N2[C@@H]1c1cccc(OCCO)c1 | 0.492 (inactive) | 0.169 | 2.11 (inactive) | 0.109 (inactive) | 2.28 (inactive) | 0.253 (inactive) | 0.0964 | 0.438 (inactive) | 0.611 (inactive) | 0.6 | -0.129 | -0.215 | -0.225 | 0.0864 | 1.45 | -0.305 | -0.0086 (inactive) | -0.12 | -0.659 | -0.427 (inactive) |
| COC(=O)[C@@]1(Cc2ccc(F)cc2)[C@H]2c3cc(C(=O)N4CCCC4)n(CCc4ccc(OC)c(Br)c4)c3C[C@H]2CN1C(=O)c1ccccc1 | -0.71 (inactive) | 1.2 | 7.48 (inactive) | 1.5 (inactive) | 0.248 (inactive) | 1.33 (inactive) | 0.0028 | 0.0756 (inactive) | 0.742 (inactive) | 0.98 | -1.58 | -0.483 | -2.5 | -1.66 | -4.69 | 0.275 | -0.317 (inactive) | -0.626 | -2.09 | -2.3 (inactive) |
| O=C1OCCC=C[C@H]2OC34C=CCN(CCN5CCOCC5)C(=O)[C@H]3N(CCO)C(=O)[C@@H]4C12 (stereo not given in full) | -0.392 (inactive) | -0.231 | 0.329 (inactive) | 0.392 (inactive) | 0.918 (inactive) | 0.551 (inactive) | 0.65 | 0.808 (inactive) | 0.49 (inactive) | 0.0715 | -0.53 | -0.246 | -0.209 | 0.471 | -0.253 | -0.659 | -0.293 (inactive) | -0.578 | -0.47 | -0.948 (inactive) |
| O=C1C[C@@](C(=O)O)(c2ccc([N+](=O)[O-])cc2)[C@@H](c2ccc(CO)cc2I)N1C1CCCCC1 | 1.52 (inactive) | 0.208 | 17.5 (active) | 2.77 (inactive) | 3.02 (inactive) | 0.202 (inactive) | 1.84 | 1.46 (inactive) | -2.82 (inactive) | -1.78 | 1.05 | 1.32 | 0.279 | -3.6 | -3.61 | 0.053 | -0.962 (inactive) | -0.826 | -1.86 | 0.597 (inactive) |
| Cc1ccccc1/C=C/C=O | 0.871 (inactive) | -0.147 | 0.51 (inactive) | 0.146 (inactive) | -0.0758 (inactive) | 0.231 (inactive) | -0.265 | -0.59 (inactive) | -0.0992 (inactive) | 0.45 | 1.59 | -0.345 | 0.93 | -0.499 | 0.0415 | 1.65 | 1.39 (inactive) | 0.426 | -0.962 | -0.122 (inactive) |
| CS(=O)(=O)CCOC(=O)C1=CC(c2ccc(CO)cc2)=CC(c2cccs2)N(Cc2cccc(OC(F)(F)F)c2)C=C1C(=O)OCCS(C)(=O)=O (stereo not given) | -2.86 (inactive) | 0.0575 | 14.8 (active) | 4.37 (inactive) | 0.869 (inactive) | 1.95 (inactive) | 0.158 | -2.07 (inactive) | -1.09 (inactive) | -2.37 | 0.0527 | 0.171 | -1.31 | -3.31 | -3.27 | -2.84 | 0.384 (inactive) | -0.722 | -1.28 | -0.481 (inactive) |
| COCCOC(=O)N1C(=O)[C@@]2(c3ccccc31)[C@H](C(=O)N1CCCCCCC1)[C@H]1C(=O)O[C@H](c3ccccc3)[C@H](c3ccccc3)N1[C@@H]2c1ccccc1OCCO | -0.946 (inactive) | 2.79 | 1.49 (inactive) | 0.529 (inactive) | 0.537 (inactive) | 0.49 (inactive) | -0.408 | 0.966 (inactive) | 0.739 (inactive) | 1.24 | -0.501 | 0.293 | 0.603 | -0.252 | -1.84 | -0.114 | -0.226 (inactive) | -1.1 | -1.04 | -0.467 (inactive) |
| COCCOC(=O)N1C(=O)[C@@]2(c3cc(C#CC4=CCCCC4)ccc31)[C@H](C(=O)N1CCN(c3ncccn3)CC1)[C@H]1C(=O)O[C@H](c3ccccc3)[C@H](c3ccccc3)N1[C@@H]2c1ccc(OCCO)cc1 | -0.0557 (inactive) | 0.894 | 5.23 (inactive) | 1.85 (inactive) | 0.251 (inactive) | 0.657 (inactive) | 0.212 | 0.977 (inactive) | 0.645 (inactive) | 0.934 | -0.167 | 0.937 | -0.247 | -1.05 | -0.812 | -0.203 | 1.59 (inactive) | -0.606 | -0.822 | 0.532 (inactive) |
| COCCOC(=O)N1C(=O)[C@@]2(c3cc(C#CCCO)ccc31)[C@H](c1ccc(O)cc1)N1[C@H](c3ccccc3)[C@H](c3ccccc3)OC(=O)[C@H]1[C@@H]2C(=O)N1CCCCCCC1 | -0.275 (inactive) | 1.6 | 0.139 (inactive) | -0.178 (inactive) | -0.599 (inactive) | 0.0501 (inactive) | -0.451 | 1.17 (inactive) | 0.131 (inactive) | 1.38 | -0.0601 | 0.943 | 1.18 | 0.632 | -1.22 | -0.701 | -0.838 (inactive) | 0.242 | 0.271 | -0.44 (inactive) |

Reference: PubChem BioAssay
